# Screening data from PubChem BioAssay.
# FLuc counter – firefly luciferase modulation, counter-screen for miR-21 project; P08659; Potency, µM (titrated, usually from 57.5 µM), most hits filed as inhibitors; 360,000 compounds, 6.9% hits; AID 588342; purified FLuc, Km substrates, luminescence inhibition; note: nearly all actives have a fitted effect of over 55% in size
# Target sequence (P08659 whole entry, looked up): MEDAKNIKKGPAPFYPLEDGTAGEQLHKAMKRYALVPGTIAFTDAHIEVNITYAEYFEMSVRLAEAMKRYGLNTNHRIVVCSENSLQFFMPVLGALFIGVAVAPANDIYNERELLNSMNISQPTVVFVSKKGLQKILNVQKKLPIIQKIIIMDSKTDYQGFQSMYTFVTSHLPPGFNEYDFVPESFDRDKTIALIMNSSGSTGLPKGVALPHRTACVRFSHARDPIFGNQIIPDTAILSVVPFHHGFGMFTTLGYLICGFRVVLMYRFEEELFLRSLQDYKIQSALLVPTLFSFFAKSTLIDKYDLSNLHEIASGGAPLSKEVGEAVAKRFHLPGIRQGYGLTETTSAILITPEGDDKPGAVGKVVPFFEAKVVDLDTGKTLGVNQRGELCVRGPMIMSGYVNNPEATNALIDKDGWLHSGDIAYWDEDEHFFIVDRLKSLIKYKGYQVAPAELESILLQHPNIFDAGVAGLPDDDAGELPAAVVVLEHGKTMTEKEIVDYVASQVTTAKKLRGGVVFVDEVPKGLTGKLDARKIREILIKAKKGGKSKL
#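 Purified P. pyralis luciferase, 10 nM final, with Km-level 10 uM D-luciferin and 10 uM ATP in 50 mM Tris acetate pH 7.5, 10 mM Mg acetate, 0.01% Tween-20, 0.05% BSA; 6-point qHTS titration about 60 µM downward; luminescence read.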
# SMN2 splice up – enhancers of SMN2 splice variant expression. HEK293 SMN2-luciferase splicing reporter, luminescence, 30-36 h. Potency, µM (highest dose often 46.1 µM), usual class: activators. 210,000 compounds, 2.8% hits. AID 1458; note: nearly all actives have a fitted effect of over 55% in size
#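 HEK293 cells carry an SMN2 minigene-luciferase reporter in which exon 7 inclusion puts luciferase in frame. Cells were seeded at 2000 cells/well, attached for 10-12 hours, then exposed to compounds for 30-36 hours at 37C before ONE-Glo luminescence.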
# NPC1 prom act – activates the NPC1 promoter. Huh7 NPC1 promoter luciferase reporter, 24 h. Potency, µM (highest dose often 9.22 µM), actives largely listed as activators. 320,000 compounds, 2.4% hits. AID 485313; note: nearly all actives have a fitted effect of over 60% in size
#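 Luminescence from an NPC1 promoter-driven luciferase reporter in stably transfected Huh7 cells was measured after 24 h compound treatment at 37 °C, followed by 10 min ambient incubation with luciferase detection reagent.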
# ELG1 repair inh – ELG1-dependent DNA repair inhibition. HEK293T ELG1-luciferase reporter, luminescence, 16 h; DNA damage induced by 5-fluorouridine. AID 504467. Potency, µM (doses to about 46.1 µM), actives largely listed as inhibitors. 330,000 compounds, 2.3% hits; note: nearly all actives have a fitted effect of over 55% in size
#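 5-Fluorouridine DNA damage + compound/DMSO, 2,000 cells/well, 16 h, 37 °C/5% CO2. ONE-Glo, 30 min RT, luminescence. Readout = decrease in reporter signal.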
# ELG1 genotoxic – induces genotoxicity in HEK293T cells with luciferase-tagged ELG1; HEK293T ELG1-luciferase reporter, luminescence, 16 h; Potency, µM (highest dose often 46 µM), usual class: activators; 330,000 compounds, 1.3% hits; note: nearly all actives have a fitted effect of over 60% in size
#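 Step 1: seed 2,000 HEK293T ELG1-luciferase cells per well. Step 2: add compound or DMSO, incubate 16 hr at 37 °C. Step 3: ONE-Glo, 30 min at room temperature, read luminescence.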
# Rab9 promoter act – activates the Rab9 promoter; Huh7 Rab9 promoter-luciferase reporter, luminescence, 24 h; Potency, µM (doses to about 9.22 µM), usual class: activators; 320,000 compounds, 2.8% hits; AID 485297; note: nearly all actives have a fitted effect of over 60% in size
#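 Huh7 cells stably carrying Rab9 promoter–luciferase reporter, plated 1500 cells/well, compound added after 2 h and incubated 24 h at 37 °C; luciferase luminescence then read after 10 min with detection reagent.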
# A number is an active result; 0 = inactive; ? = inconclusive; - = no result given; [ ] = another dose, or the depositor's remark. An excerpt weighted towards active compounds, which were near 9.3% of everything screened. Calls come from the whole dose curve; as a rule, active = well fitted curve in the direction sought with a large enough effect; inconclusive = small, poorly fitted or top-dose-only effect, or another doubt; inactive = no such curve, though single readings can be large; an effect the other way counts as inactive or inconclusive.
SMILES,FLuc counter,SMN2 splice up,NPC1 prom act,ELG1 repair inh,ELG1 genotoxic,Rab9 promoter act
COc1ccc(-n2nc([N+](=O)[O-])c(=NCc3cccnc3)n2O)cc1,?,0,3.5µM,?,?,2.8µM
CCN(CC)CCNC(=O)CSc1c2c(nc3cc(Cl)ccc13)CCCC2,0,0,0,?,0,0
Cc1ccc(NC(=O)Nc2ccc3c(c2)CCC3)cc1,?,-,2µM,?,?,2µM
COc1cc2c(cc1OC)C(COc1ccc([N+](=O)[O-])cc1)N(C(C)=O)CC2 (configuration not stated),0,-,0,8.2µM,0,0
Cc1ccc2nc(NC(=O)CCCC(=O)O)sc2c1,5.4µM,0,0,0,0,0
COc1cc(C2CC(=O)c3cnc(N4CCN(Cc5ccccc5)CC4)nc3C2)cc(OC)c1OC (configuration not stated),0,0,0,3.3µM,0,0
COc1cccc(/C=N/NC(=S)Nc2cccc(S(=O)(=O)N(C)C)c2)c1,?,-,0,0,0,0
S=C(Nc1ccccc1)N1CCc2ccccc21,?,-,0,0,0,0
COc1ccc(O)c(C(=O)c2cnn(-c3ccc(Cl)cc3)c2)c1,17µM,-,0,0,0,0
N/C(=N\OC(=O)c1cc(Br)ccc1Cl)c1cccnc1,21µM,0,?,?,0,?
CCOc1ccc(OCC(=O)Nc2ccc(OC)cc2[N+](=O)[O-])cc1,0,0,0,?,0,0[1.84 µM]
Cc1ccc([N+](=O)[O-])c2c1C(N1CC(C)OC(C)C1)C(C)(C)O2 (configuration not stated),0,0,0,0,0,0
Cc1nc2sc(C(N)=O)c(N)c2c2c1CCCC2,12µM,-,?,?,0,0
Cn1c(SCC(=O)c2ccccc2)nnc1-c1cccs1,12µM,-,3.16µM,?,?,2.82µM
COc1ccccc1C(=O)NC(=S)Nc1cccnc1Cl,2.4µM,-,1.1µM,?,0.82µM,1µM
Clc1cccc(/C=N/N2CCN(Cc3ccccc3)CC2)c1,17µM,-,?,?,?,?
Cc1ccc(NC(=O)O/N=C/c2ccc(Br)cc2)cc1,?,-,0,0,0,0
CCOc1cc(C(=O)Nc2ccc(S(=O)(=O)Nc3onc(C)c3C)cc2)cc(OCC)c1OCC,-,-,-,0,0,-
Cc1ccc(Nc2nnc(SCC(=O)N(C)C3CCS(=O)(=O)C3)s2)cc1 (configuration not stated),8.49µM,?,0,0,0,0
COc1ccc(NC(=O)c2noc3c2CCC3)cc1,2.7µM,10µM,1.4µM,?,?,0.5µM
Cc1nnc(NC(=O)c2ccc3c(c2)NC(=O)CS3)s1,0,-,0,0,0,0
COc1ccc(/C(C)=N/Nc2nc3ccccc3nc2C)cc1OC,3µM,-,0,?,0,0
Oc1ccc(Cl)cc1C1=NNC(c2cc(Br)cc3c2OCOC3)C1 (configuration not stated),0,0,0,?,0,0
O=C(Nc1cccc(S(=O)(=O)C(F)F)c1)c1ccc(S(=O)(=O)N2CCCCC2)cc1,0,0,0,13µM,0,0
CCOC(=O)c1sc(N/N=C/c2ccccc2)nc1C,2.69µM,12.6µM,2.82µM,?,8.2µM,1.58µM
SMILES,FLuc counter,SMN2 splice up,NPC1 prom act,ELG1 repair inh,ELG1 genotoxic,Rab9 promoter act
CC(=O)Nc1cccc(C(=O)NC2CCCc3c2cnn3-c2ccc(C(C)(C)C)cc2)c1 (configuration not stated),?,-,0,8.2µM,0,0
Cc1cc(C(=O)CSc2cccc[n+]2[O-])c(C)n1-c1ccc(OC(F)F)cc1,15µM,-,?,?,0,?
Cc1cc(C)n2c(Br)c(CSc3nc4ccccc4s3)nc2n1,?,11µM,?,?,?,?
COc1ccc(C(CNS(=O)(=O)c2ccc(F)cc2)N2CCN(C)CC2)cc1 (configuration not stated),0,-,0,0,0,0
COC(=O)c1[nH]c2ccc(C)cc2c1NC(=O)CN1CCN(c2ccc(F)cc2)CC1,?,0,0,9.2µM,0,0
COc1ccc(-n2nc([N+](=O)[O-])c(=NCCc3ccc(C)cc3)n2O)cc1,0,-,?,?,0,?
c1ccc(CCN2CCN(c3ncnc4c3cnn4-c3ccccc3)CC2)cc1,0,0,0,?,0,0
NNc1nnc2c3cc(F)ccc3n(Cc3ccccc3)c2n1,0,-,0,9.2µM,0,0
c1ccc2nc3c(nc2c1)[nH]c1ccccc13,3.8µM,11µM,3.2µM,?,9.2µM,0.89µM
CCOc1ccc(C(=O)NCCC(=O)N2CCC3(CC2)NCCc2[nH]cnc23)cc1OCC,0,-,0,?,0,0
N#CC1=C2Sc3ccccc3N2CCCC1=O,0,0,?,?,?,?
COc1ccccc1OCCNC(=O)c1cc(F)c(F)cc1Cl,?,0,0,?,0,0
CC(NC(=O)C1CCN(C(=O)[C@@H]2Cc3ccccc3CN2C(=O)OC(C)(C)C)CC1)c1ccccc1 (some centres not stated),0,-,0,0,0,0
Cc1cccc(NC(=S)Nc2cccc(C)n2)n1,0,-,0,0,0,0
CCCCC(=O)NC(c1ccccc1Cl)c1ccc2cccnc2c1O (configuration not stated),0,-,0,3.3µM,0,0
CCOc1cc(/C=N/Nc2ccc(C(=O)O)cc2)ccc1OC(=O)c1ccccc1C,?,-,1.4µM,?,0,4µM
CCn1c(=O)c2cc(C(=O)N3CCCC3)sc2c2ccccc21,0,-,0,0,0,0
O=c1[nH]cnc2nn(-c3ccccc3)nc12,21µM,?,?,?,?,?
COC(=O)c1ccc(C(NC(=O)OCc2ccccc2)/C(C)=C/[C@@H](C)C(=O)N(C)Cc2cccnc2)cc1 (some centres not stated),-,0,-,-,-,-
COc1ccc(C2SCCN2S(=O)(=O)c2ccc(F)cc2)cc1OC (configuration not stated),0[2.3 µM],0,0,0,0,0
Cc1nn2c(=O)cc(CSc3nc4ccccc4[nH]3)nc2s1,0,0,0,0,0,0
COc1cc(/C=N/NC(=O)c2cccs2)ccc1OCc1ccccc1,?,0,0,0,0,0
Nc1c(C(=O)N2CCOCC2)sc2nc3c(cc12)CCCC3,0.48µM,-,0.35µM,?,0.58µM,0.11µM
Cc1cc(C(=O)CN2C(=O)C3CC=CCC3C2=O)c(C)n1-c1ccccc1 (configuration not stated),0.67µM,0,0.56µM,?,?,0.71µM
CCOC(=O)C1=NNC(C(=O)c2ccccc2)C1c1ccc(C)cc1 (configuration not stated),?,-,0,0,0,0
SMILES,FLuc counter,SMN2 splice up,NPC1 prom act,ELG1 repair inh,ELG1 genotoxic,Rab9 promoter act
COc1ccc(-c2nnc(SCC(=O)NC3CCCCC3)nc2-c2ccc(OC)cc2)cc1,0,-,-,-,-,-
Cc1ccc(NC(=O)c2cncc(Br)c2)cc1S(=O)(=O)N(C)C,9.5µM,11µM,?,?,?,?
O=C(Nc1cc(Br)ccc1O)c1cc(-c2ccco2)on1,0,-,0,?,0,0
COc1ccc(-c2[nH]ncc2CN2CCCO2)cc1F,0,-,0,0,0,0
CCCC1CCC(c2nc(-c3cccnc3)no2)CC1 (configuration not stated),24µM,0,0,?,0,?
O=C(NCc1ccccn1)c1ccc([N+](=O)[O-])cc1,0,0,0,0,0,0
COc1cc(OC)cc(-c2nc3ccccc3s2)c1,8.5µM,?,0,?,?,0
